According to PubChem BioAssay (NCI):
Several values for one entry are separate records, joined by “and”; a condition that tells them apart may be missing. Identical values can stand only once. Compounds without any hit were thinned out: in the full panel of roughly 79,000, 15% have a hit. Some structures have more than one record in an assay (separate samples or runs), and their calls can disagree. Activity calls are given as the source filed them. No stated cut-off is given here; in the data, active means growth inhibition above about 70%; inactive means the rest.

How the values were obtained:
[1] = NCI Yeast Anticancer Drug Screen. Data for the rad52 strain (AID 147);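 further: 0% = growth of vehicle-treated control cultures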; details: S. cerevisiae rad52 mutant growth inhibition, stronger effect = higher value
In short: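 Screen used a yeast mutant impaired in DNA repair. After compound exposure, growth was measured. Values reflect inhibition compared with vehicle-treated cells.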

[2] = NCI Yeast Anticancer Drug Screen. Data for the wt1 strain (AID 149);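 further: 0% = growth of vehicle-treated wt1 cultures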; details: S. cerevisiae wt1 strain (SPY 50644) growth inhibition, stronger effect = higher value
In short: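 Measured: growth of wt1 yeast under compound versus vehicle treatment, reported as inhibition.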

[3] = NCI Yeast Anticancer Drug Screen. Data for the rad50EPP+ strain (AID 151);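 further: 0% = growth of vehicle-treated control cultures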; details: S. cerevisiae rad50 mutant strain, stronger effect = higher value
In short: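 Exposing the rad50EPP+ strain to each compound, growth was compared with vehicle-only cultures to give inhibition.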

[4] = NCI Yeast Anticancer Drug Screen. Data for the mgt1 strain (AID 153); details: S. cerevisiae mgt1 mutant growth inhibition, stronger effect = higher value
In short: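 Genetically defined yeast (mgt1) treated with compound; inhibition of growth expressed against vehicle-treated controls.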

[5] = NCI Yeast Anticancer Drug Screen. Data for the rad50 strain (AID 155);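 further: 0% = growth of vehicle-only cultures of the same strain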; details: S. cerevisiae rad50 strain growth inhibition, stronger effect = higher value
In short: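 Growth of the mutant yeast was measured after compound exposure and referenced to vehicle-treated cultures.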

[6] = NCI Yeast Anticancer Drug Screen. Data for the mec2-1 strain (AID 157); details: S. cerevisiae mec2-1 strain, stronger effect = higher value
In short: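 Readout is yeast growth inhibition, normalised to vehicle-treated controls, in the mec2-1 strain exposed to compound.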

[7] = NCI Yeast Anticancer Drug Screen. Data for the sgs1 mgt1 strain (AID 161);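 further: 0% = growth of cultures given vehicle only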; details: S. cerevisiae sgs1 mgt1 strain, stronger effect = higher value
In short: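 Yeast cells carrying a defined DNA-repair defect were exposed to test compounds. Growth inhibition was measured relative to vehicle-treated controls.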

[8] = NCI Yeast Anticancer Drug Screen. Data for the CLN2oe strain (AID 163);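 further: 0% = growth of vehicle-only control cultures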; details: S. cerevisiae CLN2oe strain, stronger effect = higher value
In short: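 Values reflect how much compound exposure reduced yeast growth, referenced to vehicle-exposed cells. Assay organism is a strain with a defined genetic change affecting cell-cycle control.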

[9] = NCI Yeast Anticancer Drug Screen. Data for the cln2 rad14 strain (AID 165);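 further: 0% = growth equal to vehicle treated cultures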; details: S. cerevisiae cln2 rad14 strain, stronger effect = higher value
In short: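 Relative to vehicle controls, growth inhibition of compound-treated cln2 rad14 yeast was recorded.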

[10] = NCI Yeast Anticancer Drug Screen. Data for the bub3 strain (AID 167); details: S. cerevisiae bub3 mutant strain, stronger effect = higher value
In short: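 Whole-cell yeast assay. The mutant strain was incubated with compounds, and growth inhibition was determined by comparison with vehicle-treated cells.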

[11] = NCI Yeast Anticancer Drug Screen. Data for the wt2 strain (AID 169);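 further: 0% = growth of vehicle-treated yeast cultures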; details: S. cerevisiae wt2 strain growth inhibition, stronger effect = higher value
In short: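 Values express reduction in yeast growth under compound treatment, referenced to vehicle-treated cells.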

[12] = NCI Yeast Anticancer Drug Screen. Data for the mlh1 strain (AID 171);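 further: 0% = growth of vehicle-treated control cultures of the same strain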; details: S. cerevisiae mlh1 strain growth inhibition, stronger effect = higher value
In short: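 Steps: expose the defined-mutant yeast strain to compound; expose a parallel culture to vehicle; measure growth; express compound effect as inhibition relative to the vehicle culture.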

[13] = NCI Yeast Anticancer Drug Screen. Data for the sgs1 strain (AID 173);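 further: 0% = growth of vehicle-only control cultures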; details: S. cerevisiae sgs1 mutant, stronger effect = higher value
In short: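 Treat defined-mutant yeast with compound; measure growth; calculate inhibition relative to vehicle-treated cells.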

[14] = NCI Yeast Anticancer Drug Screen. Data for the mlh1 rad18 strain (AID 175); details: S. cerevisiae mlh1 rad18 strain growth inhibition, stronger effect = higher value
In short: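 Test agents were incubated with a yeast strain of defined genotype (DNA damage repair defect). Inhibition of growth was derived by comparison with vehicle-exposed cultures.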

[15] = NCI Yeast Anticancer Drug Screen. Data for the rad18 strain (AID 177); details: S. cerevisiae rad18 mutant growth inhibition, stronger effect = higher value
In short: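 A genetically defined yeast mutant impaired in DNA damage repair was treated with test compounds, then its growth was measured against cultures receiving vehicle alone.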

[16] = NCI Yeast Anticancer Drug Screen. Data for the rad14 strain (AID 159);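 further: 0% = growth of vehicle-treated control cultures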; details: S. cerevisiae rad14 strain growth inhibition, stronger effect = higher value
In short: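 Here, inhibition of yeast growth was measured after compound exposure, using a strain with a genetic defect in DNA damage repair and vehicle-treated cultures as the reference.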

[17] = at 5.0 µM (retest, dose inferred, filed as 0.5)
[18] = at 50.0 µM (retest, dose inferred, filed as 5.0)

Measured: growth inhibition

CC(O)=NC(Cc1ccc2ccccc2c1)C(O)=NC(Cc1ccc(Cl)cc1)C(O)=NC(Cc1c[nH]c2ccccc12)C(O)=NC(CO)C(O)=NC(Cc1ccc(O)cc1)C(O)=NC(CCCN=C(N)N)C(O)=NC(CC(C)C)C(O)=NC(CCCN=C(N)N)C(=O)N1CCCC1C(O)=NC(C)C(=N)O (stereo unspecified)
active: [14]; [18] 70%
inactive: [1]; at 1.2 µM -7% | [1]; at 3.7 µM -8% | [1]; at 11.0 µM -4% | [1]; at 33.0 µM 4% | [1]; at 100.0 µM 16% | [2]; at 1.2 µM -2% | [2]; at 3.7 µM -4% | [2]; at 11.0 µM -5% | [2]; at 33.0 µM -3% | [2]; at 100.0 µM -1% | [3]; at 1.2 µM -4% | [3]; at 3.7 µM 2% | [3]; at 11.0 µM 11% | [3]; at 33.0 µM 16% | [3]; at 100.0 µM 11% | [4]; at 1.2 µM -3% | [4]; at 3.7 µM -2% | [4]; at 11.0 µM -4% | [4]; at 33.0 µM -5% | [4]; at 100.0 µM 6% | [5]; at 1.2 µM -5% | [5]; at 3.7 µM -2% | [5]; [17] -9% | [5]; at 11.0 µM 1% | [5]; at 33.0 µM 3% | [5]; [18] 16% | [5]; at 50.0 µM 18.1% | [5]; at 100.0 µM 25% | [6]; at 1.2 µM -2% | [6]; at 3.7 µM -3% | [6]; [17] -14% | [6]; at 11.0 µM -4% | [6]; at 33.0 µM -2% | [6]; [18] -6% | [6]; at 50.0 µM 1.1% | [6]; at 100.0 µM 3% | [7]; [17] 2% | [7]; [18] 20% | [7]; at 50.0 µM 3% | [8]; at 1.2 µM -4% | [8]; at 3.7 µM 0% | [8]; at 11.0 µM 3% | [8]; at 33.0 µM 19% | [8]; at 100.0 µM 32% | [9]; [17] -5% | [9]; [18] 18% | [9]; at 50.0 µM 12.2% | [10]; at 1.2 µM -2% | [10]; at 3.7 µM -1% | [10]; [17] 39% | [10]; at 11.0 µM -4% | [10]; at 33.0 µM -1% | [10]; [18] 32% | [10]; at 50.0 µM 19.9% | [10]; at 100.0 µM 1% | [11]; at 1.2 µM -9% | [11]; at 3.7 µM -10% | [11]; at 11.0 µM -2% | [11]; at 33.0 µM 11% | [11]; at 100.0 µM 2% | [12]; at 1.2 µM -7% | [12]; at 3.7 µM -4% | [12]; at 11.0 µM -3% | [12]; at 33.0 µM 3% | [12]; at 100.0 µM 17% | [13]; at 1.2 µM -21% | [13]; at 3.7 µM -18% | [13]; at 11.0 µM -17% | [13]; at 33.0 µM 3% | [13]; at 100.0 µM 44% | [14]; [17] 52% | [14]; at 50.0 µM 58.4% | [15]; at 1.2 µM -6% | [15]; at 3.7 µM -6% | [15]; at 11.0 µM -3% | [15]; at 33.0 µM 1% | [15]; at 100.0 µM 35%

COc1ccc2c(c1)n([O-])c1ccccc1[n+]2=O
17% (inactive) and 81% (active): [14]; [17]
active: [1]; at 11.0 µM 86% | [1]; at 33.0 µM 95% | [1]; at 100.0 µM 97% | [3]; at 3.7 µM 72% | [3]; at 11.0 µM 93% | [3]; at 33.0 µM 97% | [3]; at 100.0 µM 98% | [4]; at 100.0 µM 88% | [5]; at 11.0 µM 91% | [5]; at 33.0 µM 95% | [5]; [18] 95% and 98% | [5]; at 100.0 µM 98% | [6]; [18] 75% and 99% | [6]; at 100.0 µM 93% | [16]; at 100.0 µM 95% | [7]; [18] 71% and 99% | [9]; [18] 90% and 97% | [9]; at 50.0 µM 96.3% | [10]; [18] 85% and 99% | [10]; at 50.0 µM 95.3% | [10]; at 100.0 µM 91% | [11]; at 100.0 µM 77% | [12]; at 100.0 µM 90% | [13]; at 33.0 µM 76% | [13]; at 100.0 µM 95% | [14]; [18] 93% and 98% | [15]; at 3.7 µM 75% | [15]; at 11.0 µM 93% | [15]; at 33.0 µM 97% | [15]; at 100.0 µM 96%
66% (inactive) and 91% (active): [5]; [17]
5% (inactive) and 73% (active): [7]; [17]
inactive: [1]; at 1.2 µM 16% | [1]; at 3.7 µM 48% | [2]; at 1.2 µM 0% | [2]; at 3.7 µM 2% | [2]; at 11.0 µM 9% | [2]; at 33.0 µM 24% | [2]; at 100.0 µM 69% | [3]; at 1.2 µM 34% | [4]; at 1.2 µM -1% | [4]; at 3.7 µM 2% | [4]; at 11.0 µM 9% | [4]; at 33.0 µM 33% | [5]; at 1.2 µM 18% | [5]; at 3.7 µM 33% | [5]; at 50.0 µM -18.6% | [6]; at 1.2 µM 3% | [6]; at 3.7 µM 7% | [6]; [17] 15% and 27% | [6]; at 11.0 µM 19% | [6]; at 33.0 µM 50% | [6]; at 50.0 µM 50.2% | [16]; at 1.2 µM 6% | [16]; at 3.7 µM 12% | [16]; at 11.0 µM 25% | [16]; at 33.0 µM 56% | [7]; at 50.0 µM -13.2% | [9]; [17] 6% and 22% | [10]; at 1.2 µM 3% | [10]; at 3.7 µM 4% | [10]; [17] 6% and 10% | [10]; at 11.0 µM 14% | [10]; at 33.0 µM 60% | [11]; at 1.2 µM -2% | [11]; at 3.7 µM 11% | [11]; at 11.0 µM 11% | [11]; at 33.0 µM 26% | [12]; at 1.2 µM 0% | [12]; at 3.7 µM 3% | [12]; at 11.0 µM 12% | [12]; at 33.0 µM 38% | [13]; at 1.2 µM 5% | [13]; at 3.7 µM 18% | [13]; at 11.0 µM 41% | [14]; at 50.0 µM 6.8% | [15]; at 1.2 µM 39%
